These results are taken from paper PMC7862700, “An all-to-all approach to the identification of sequence-specific readers for epigenetic DNA modifications on cytosine”.

Common to all, as to test: DAPPL (digital affinity profiling via proximity ligation, sequencing); 10 mM Tris-HCl pH 7.5, 50 mM NaCl, 1 mM DTT, 4% glycerol, room temperature, 30 min; GST-TFs on glutathione beads, 16-mer random dsDNA library, 0.1% formaldehyde crosslink after washing; high values mean tight binding
One assay has as its target T1, FEV (Homo sapiens, UniProt Q99581 1-238).
T1 sequence: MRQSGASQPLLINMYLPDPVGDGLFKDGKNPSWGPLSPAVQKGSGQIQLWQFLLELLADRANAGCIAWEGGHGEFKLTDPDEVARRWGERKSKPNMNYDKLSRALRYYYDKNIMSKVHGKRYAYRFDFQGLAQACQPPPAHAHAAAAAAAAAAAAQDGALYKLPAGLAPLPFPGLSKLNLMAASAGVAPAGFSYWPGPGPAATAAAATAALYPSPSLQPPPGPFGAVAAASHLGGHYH
Particulars: protein: recombinant; tags: N-terminal GST; dsDNA, one strand shown. In a few lines: (§1)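 Binding signal is given per hexamer as its read frequency for a factor divided by its frequency in the tag-only sample. GST-fused human transcription factors were expressed in yeast, captured on glutathione beads, barcoded with DNA and pooled with that sample, then incubated with 200 nmole of a 16-mer random double-stranded DNA library in Tris/NaCl/DTT/glycerol buffer for 30 min at room temperature. The pools were then washed, crosslinked, proximity-ligated, amplified by PCR and sequenced on an Illumina NextSeq500.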

The target of a further assay is ETV5 (Homo sapiens, UniProt P41161 1-510). The settings on record: protein: recombinant; tags: N-terminal GST; dsDNA, one strand shown. In a few lines:
as §1

In a further assay the target is HSF1 (Homo sapiens, UniProt Q00613 1-529). Particulars: protein: recombinant; tags: N-terminal GST; chain copies: 3; dsDNA, one strand shown. In a few lines: as §1
HSF1, sequence (Q00613 whole entry): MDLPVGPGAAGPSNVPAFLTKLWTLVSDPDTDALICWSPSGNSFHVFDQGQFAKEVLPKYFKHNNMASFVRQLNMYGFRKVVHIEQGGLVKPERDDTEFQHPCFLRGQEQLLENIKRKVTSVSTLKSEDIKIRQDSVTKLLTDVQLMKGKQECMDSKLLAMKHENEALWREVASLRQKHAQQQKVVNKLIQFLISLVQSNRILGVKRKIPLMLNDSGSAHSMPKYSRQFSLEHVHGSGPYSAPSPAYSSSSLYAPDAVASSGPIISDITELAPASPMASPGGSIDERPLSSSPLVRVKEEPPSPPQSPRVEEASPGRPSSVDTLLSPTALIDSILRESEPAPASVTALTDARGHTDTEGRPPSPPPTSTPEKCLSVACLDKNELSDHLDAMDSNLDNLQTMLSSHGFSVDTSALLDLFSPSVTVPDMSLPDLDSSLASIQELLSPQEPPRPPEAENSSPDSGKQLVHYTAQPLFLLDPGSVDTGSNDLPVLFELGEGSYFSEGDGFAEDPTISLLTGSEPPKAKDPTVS
For a further assay, the target named is T2, SPIC (Homo sapiens, UniProt Q8N5J4 1-248).
T2 sequence: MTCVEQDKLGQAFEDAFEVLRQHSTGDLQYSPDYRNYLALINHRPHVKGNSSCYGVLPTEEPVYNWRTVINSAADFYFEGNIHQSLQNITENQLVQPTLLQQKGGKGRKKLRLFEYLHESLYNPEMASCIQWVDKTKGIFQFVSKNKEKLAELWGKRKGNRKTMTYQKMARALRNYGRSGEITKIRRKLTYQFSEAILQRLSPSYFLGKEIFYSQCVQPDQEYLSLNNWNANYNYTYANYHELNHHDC
The settings on record: protein: recombinant; tags: N-terminal GST; dsDNA, one strand shown. In a few lines:
as §1

In another assay the target is ELF4 (Homo sapiens, UniProt Q99607 1-663). The settings on record: protein: recombinant; tags: N-terminal GST; dsDNA, one strand shown. Summed up:
as §1

A further assay addresses T3, ELK4 (Homo sapiens, UniProt P28324-2 1-405).
T3 sequence: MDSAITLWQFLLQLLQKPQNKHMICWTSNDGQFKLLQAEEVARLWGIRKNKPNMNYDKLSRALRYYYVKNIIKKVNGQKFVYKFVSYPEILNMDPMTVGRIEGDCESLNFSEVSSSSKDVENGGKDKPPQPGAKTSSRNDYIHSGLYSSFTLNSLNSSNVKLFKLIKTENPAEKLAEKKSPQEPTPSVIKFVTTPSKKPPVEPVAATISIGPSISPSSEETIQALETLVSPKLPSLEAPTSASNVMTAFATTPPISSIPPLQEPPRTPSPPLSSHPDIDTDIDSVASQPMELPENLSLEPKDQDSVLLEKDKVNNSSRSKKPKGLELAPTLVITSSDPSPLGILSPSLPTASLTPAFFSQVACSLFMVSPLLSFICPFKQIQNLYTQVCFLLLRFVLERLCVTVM
The settings on record: protein: recombinant; tags: N-terminal GST; dsDNA, one strand shown. In a few lines: as §1

For another assay, the target named is T4, ETV2 (Homo sapiens, UniProt O00321 1-342).
T4 sequence: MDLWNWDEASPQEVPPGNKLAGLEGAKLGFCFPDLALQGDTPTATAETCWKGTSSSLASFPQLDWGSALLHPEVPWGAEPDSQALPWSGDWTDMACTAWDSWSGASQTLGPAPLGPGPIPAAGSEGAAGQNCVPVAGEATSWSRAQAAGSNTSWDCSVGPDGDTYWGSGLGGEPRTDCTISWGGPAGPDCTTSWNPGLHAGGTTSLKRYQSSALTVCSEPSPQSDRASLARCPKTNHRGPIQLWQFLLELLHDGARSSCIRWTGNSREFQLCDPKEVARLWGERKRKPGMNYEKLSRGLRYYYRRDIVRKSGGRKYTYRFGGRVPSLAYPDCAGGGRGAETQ
Particulars: protein: recombinant; tags: N-terminal GST; dsDNA, one strand shown. In a few lines: as §1

Another assay concerns the target T5, ELF3 (Homo sapiens, UniProt P78545 1-371).
T5 sequence: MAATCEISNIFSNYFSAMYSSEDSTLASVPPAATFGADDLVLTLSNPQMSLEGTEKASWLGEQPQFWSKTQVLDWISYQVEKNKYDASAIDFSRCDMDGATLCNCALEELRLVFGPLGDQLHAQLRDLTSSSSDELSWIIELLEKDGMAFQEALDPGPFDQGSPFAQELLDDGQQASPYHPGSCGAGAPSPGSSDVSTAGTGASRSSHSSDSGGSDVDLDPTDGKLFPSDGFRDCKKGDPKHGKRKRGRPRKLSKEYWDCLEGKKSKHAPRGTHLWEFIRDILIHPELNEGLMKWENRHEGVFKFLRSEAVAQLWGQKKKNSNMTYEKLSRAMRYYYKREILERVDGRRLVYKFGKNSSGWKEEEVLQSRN
The settings on record: protein: recombinant; tags: N-terminal GST; dsDNA, one strand shown. In a few lines: as §1

In a further assay the target is CRX (Homo sapiens, UniProt O43186 1-299). The settings on record: protein: recombinant; tags: N-terminal GST; dsDNA, one strand shown. Summed up: as §1
CRX, sequence (O43186 whole entry): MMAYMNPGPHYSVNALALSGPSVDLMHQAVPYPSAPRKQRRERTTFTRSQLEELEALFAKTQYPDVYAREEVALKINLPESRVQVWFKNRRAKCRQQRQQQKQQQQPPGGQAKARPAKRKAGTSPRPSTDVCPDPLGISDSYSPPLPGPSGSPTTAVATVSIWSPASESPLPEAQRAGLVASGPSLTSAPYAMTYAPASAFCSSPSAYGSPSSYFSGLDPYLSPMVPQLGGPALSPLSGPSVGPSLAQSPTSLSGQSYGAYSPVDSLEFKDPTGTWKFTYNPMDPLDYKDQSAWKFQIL
The target in another assay is ETV1 (Homo sapiens, UniProt P50549 1-477). The settings on record: protein: recombinant; tags: N-terminal GST; dsDNA, one strand shown. In a few lines:
as §1

The next assay has as its target T6, ERF (Homo sapiens, UniProt P50548 1-548).
T6 sequence: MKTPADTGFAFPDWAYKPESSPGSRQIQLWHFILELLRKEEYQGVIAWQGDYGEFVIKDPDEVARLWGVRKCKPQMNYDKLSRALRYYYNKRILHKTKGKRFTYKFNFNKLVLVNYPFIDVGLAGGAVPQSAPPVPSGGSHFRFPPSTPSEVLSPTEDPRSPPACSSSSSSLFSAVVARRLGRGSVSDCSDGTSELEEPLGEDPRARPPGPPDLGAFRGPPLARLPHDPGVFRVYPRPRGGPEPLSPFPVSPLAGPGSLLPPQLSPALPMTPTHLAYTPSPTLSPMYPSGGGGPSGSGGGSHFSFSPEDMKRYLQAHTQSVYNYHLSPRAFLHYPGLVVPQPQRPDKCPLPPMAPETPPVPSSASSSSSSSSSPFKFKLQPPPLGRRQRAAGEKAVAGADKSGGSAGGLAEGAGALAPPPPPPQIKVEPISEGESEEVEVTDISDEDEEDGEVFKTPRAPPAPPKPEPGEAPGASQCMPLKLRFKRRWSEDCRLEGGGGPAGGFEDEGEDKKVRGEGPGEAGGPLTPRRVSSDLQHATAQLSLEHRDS
The settings on record: protein: recombinant; tags: N-terminal GST; dsDNA, one strand shown. Summed up:
as §1

A further assay addresses T7, ETV3L (Homo sapiens, UniProt Q6ZN32 1-361).
T7 sequence: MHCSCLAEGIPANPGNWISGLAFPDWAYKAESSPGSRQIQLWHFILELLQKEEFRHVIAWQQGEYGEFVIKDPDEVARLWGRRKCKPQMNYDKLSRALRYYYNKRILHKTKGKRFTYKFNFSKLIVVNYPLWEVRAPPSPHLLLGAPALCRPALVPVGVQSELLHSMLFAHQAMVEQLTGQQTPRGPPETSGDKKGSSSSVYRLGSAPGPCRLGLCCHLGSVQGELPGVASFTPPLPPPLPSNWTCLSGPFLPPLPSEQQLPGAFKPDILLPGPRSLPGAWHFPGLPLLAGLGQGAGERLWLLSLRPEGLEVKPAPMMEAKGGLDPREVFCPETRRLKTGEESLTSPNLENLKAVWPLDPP
Particulars: protein: recombinant; tags: N-terminal GST; dsDNA, one strand shown. Summed up:
as §1

A further assay concerns the target T8, ETS2 (Homo sapiens, UniProt P15036 1-469).
T8 sequence: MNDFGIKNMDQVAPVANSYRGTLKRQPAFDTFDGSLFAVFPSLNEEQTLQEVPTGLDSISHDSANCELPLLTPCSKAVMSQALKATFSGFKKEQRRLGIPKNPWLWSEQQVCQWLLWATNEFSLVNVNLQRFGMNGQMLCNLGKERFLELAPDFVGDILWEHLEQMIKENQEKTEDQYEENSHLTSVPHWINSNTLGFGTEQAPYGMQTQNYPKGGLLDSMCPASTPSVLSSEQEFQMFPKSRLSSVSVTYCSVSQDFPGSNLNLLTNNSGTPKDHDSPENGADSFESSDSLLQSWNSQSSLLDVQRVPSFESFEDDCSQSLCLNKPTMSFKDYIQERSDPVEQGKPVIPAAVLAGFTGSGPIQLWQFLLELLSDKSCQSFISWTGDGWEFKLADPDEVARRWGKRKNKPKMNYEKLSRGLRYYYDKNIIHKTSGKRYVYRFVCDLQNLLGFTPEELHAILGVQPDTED
The settings on record: protein: recombinant; tags: N-terminal GST; dsDNA, one strand shown. Summed up:
as §1

For the next assay, the target named is T9, SPDEF (Homo sapiens, UniProt O95238 1-335).
T9 sequence: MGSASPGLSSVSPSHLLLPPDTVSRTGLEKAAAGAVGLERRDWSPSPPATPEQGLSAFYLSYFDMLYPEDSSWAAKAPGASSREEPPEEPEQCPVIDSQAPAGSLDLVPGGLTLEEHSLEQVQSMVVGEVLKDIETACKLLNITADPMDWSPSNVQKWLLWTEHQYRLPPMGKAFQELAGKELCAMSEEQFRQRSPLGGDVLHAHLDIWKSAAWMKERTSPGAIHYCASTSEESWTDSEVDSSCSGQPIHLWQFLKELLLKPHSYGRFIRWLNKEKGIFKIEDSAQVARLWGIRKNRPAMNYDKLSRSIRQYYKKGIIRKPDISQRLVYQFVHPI
The settings on record: protein: recombinant; tags: N-terminal GST; dsDNA, one strand shown. Summed up:
as §1

Another assay deals with T10, ETV7 (Homo sapiens, UniProt Q9Y603 1-341).
T10 sequence: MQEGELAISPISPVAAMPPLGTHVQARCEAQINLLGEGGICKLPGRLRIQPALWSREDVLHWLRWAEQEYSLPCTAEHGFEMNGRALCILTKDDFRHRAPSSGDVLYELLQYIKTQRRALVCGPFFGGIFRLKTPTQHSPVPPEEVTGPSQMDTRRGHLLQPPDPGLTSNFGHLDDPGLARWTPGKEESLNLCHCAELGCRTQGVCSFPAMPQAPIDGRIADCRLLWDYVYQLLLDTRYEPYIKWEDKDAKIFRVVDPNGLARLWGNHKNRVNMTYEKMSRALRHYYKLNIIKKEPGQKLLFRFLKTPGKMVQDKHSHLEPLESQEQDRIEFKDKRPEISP
Particulars: protein: recombinant; tags: N-terminal GST; dsDNA, one strand shown. In a few lines:
as §1

A further assay has as its target T11, ELF5 (Homo sapiens, UniProt Q9UKW6-2 1-255).
T11 sequence: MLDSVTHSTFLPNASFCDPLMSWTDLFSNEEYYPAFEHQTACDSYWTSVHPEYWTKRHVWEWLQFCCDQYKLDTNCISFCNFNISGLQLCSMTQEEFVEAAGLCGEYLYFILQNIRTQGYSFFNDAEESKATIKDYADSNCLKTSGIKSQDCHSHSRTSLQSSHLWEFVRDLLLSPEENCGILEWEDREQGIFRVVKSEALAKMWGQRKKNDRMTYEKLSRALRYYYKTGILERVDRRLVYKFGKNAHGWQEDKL
The settings on record: protein: recombinant; tags: N-terminal GST; dsDNA, one strand shown. Summed up:
as §1

The next assay has as its target T12, ETV3 (Homo sapiens, UniProt P41162-2 1-143).
T12 sequence: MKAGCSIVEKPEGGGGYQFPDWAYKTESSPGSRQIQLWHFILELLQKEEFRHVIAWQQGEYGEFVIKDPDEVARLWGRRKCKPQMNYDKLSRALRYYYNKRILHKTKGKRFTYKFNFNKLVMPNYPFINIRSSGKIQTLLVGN
The settings on record: protein: recombinant; tags: N-terminal GST; dsDNA, one strand shown. In a few lines: as §1

For a further assay, the target named is ETV6 (Homo sapiens, UniProt P41212 1-452). Particulars: protein: recombinant; tags: N-terminal GST; dsDNA, one strand shown. In a few lines: as §1
ETV6, sequence (P41212 whole entry): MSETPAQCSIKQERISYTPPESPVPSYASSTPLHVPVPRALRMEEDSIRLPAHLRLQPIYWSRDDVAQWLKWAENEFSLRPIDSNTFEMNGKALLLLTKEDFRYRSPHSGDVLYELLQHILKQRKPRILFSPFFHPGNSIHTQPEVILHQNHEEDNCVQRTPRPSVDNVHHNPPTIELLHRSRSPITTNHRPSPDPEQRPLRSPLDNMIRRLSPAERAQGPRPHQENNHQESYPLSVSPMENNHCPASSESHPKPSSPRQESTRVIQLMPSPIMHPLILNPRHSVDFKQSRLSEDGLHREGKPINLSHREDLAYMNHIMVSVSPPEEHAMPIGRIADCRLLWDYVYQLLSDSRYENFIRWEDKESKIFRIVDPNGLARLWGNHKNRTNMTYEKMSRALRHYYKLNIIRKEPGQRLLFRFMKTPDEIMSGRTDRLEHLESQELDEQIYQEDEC

ETV1, sequence (P50549 whole entry): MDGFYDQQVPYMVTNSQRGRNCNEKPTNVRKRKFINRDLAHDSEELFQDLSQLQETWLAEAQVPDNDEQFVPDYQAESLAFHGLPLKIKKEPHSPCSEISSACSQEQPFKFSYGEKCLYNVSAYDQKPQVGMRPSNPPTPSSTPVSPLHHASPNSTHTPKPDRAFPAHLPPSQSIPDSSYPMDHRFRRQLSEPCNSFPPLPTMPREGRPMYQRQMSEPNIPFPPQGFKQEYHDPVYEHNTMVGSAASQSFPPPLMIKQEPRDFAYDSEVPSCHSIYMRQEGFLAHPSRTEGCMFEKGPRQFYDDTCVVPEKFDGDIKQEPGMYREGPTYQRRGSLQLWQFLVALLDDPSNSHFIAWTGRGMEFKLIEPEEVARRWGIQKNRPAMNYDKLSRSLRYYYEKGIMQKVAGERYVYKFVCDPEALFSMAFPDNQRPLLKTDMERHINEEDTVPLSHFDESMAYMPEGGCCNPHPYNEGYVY
ETV5, sequence (P41161 whole entry): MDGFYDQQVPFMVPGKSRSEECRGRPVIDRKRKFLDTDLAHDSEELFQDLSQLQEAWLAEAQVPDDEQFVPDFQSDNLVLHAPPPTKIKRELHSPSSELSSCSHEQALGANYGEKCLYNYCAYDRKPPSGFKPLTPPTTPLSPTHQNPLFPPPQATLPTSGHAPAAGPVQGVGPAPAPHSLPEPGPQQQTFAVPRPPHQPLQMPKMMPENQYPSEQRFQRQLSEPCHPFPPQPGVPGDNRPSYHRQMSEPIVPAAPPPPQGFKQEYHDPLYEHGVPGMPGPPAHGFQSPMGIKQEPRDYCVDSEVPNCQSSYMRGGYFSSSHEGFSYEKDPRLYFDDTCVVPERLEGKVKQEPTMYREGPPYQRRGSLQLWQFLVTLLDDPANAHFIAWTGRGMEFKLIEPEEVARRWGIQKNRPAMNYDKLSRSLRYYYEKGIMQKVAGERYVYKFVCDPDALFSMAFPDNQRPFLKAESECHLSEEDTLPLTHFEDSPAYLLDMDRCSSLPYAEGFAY
ELF4, sequence (Q99607 whole entry): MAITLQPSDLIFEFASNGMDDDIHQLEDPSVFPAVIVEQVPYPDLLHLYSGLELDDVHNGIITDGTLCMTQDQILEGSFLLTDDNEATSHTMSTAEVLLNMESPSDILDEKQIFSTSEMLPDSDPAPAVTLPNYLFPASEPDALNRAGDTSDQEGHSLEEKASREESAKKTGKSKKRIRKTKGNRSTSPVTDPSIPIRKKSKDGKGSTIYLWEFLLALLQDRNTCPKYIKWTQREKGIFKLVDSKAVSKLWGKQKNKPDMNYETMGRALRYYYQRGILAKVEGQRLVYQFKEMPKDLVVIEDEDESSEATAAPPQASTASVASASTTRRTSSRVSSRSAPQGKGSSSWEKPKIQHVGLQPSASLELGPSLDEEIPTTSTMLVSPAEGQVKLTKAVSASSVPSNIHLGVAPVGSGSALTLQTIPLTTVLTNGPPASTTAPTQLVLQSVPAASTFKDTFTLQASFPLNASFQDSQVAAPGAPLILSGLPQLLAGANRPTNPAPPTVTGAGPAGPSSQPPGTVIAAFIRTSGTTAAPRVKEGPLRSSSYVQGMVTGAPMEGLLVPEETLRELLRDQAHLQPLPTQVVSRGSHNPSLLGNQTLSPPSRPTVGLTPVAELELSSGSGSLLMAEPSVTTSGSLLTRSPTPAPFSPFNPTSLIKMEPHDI

Turning to TGAACA, the binding signal was 1.21 fold enrichment (6-mer frequency, TF over GST control) with FEV; 1.2 fold enrichment (6-mer frequency, TF over GST control) in the assay with ETV5; 1.18 fold enrichment (6-mer frequency, TF over GST control) in the assay with HSF1; 1.29 fold enrichment (6-mer frequency, TF over GST control) with SPIC; 1.24 fold enrichment (6-mer frequency, TF over GST control) in the assay with ELF4; 1.4 fold enrichment (6-mer frequency, TF over GST control) with ELK4. Besides, the binding signal in the assay with ETV2 was 1.27 fold enrichment (6-mer frequency, TF over GST control); in the assay with ELF3, 1.3 fold enrichment (6-mer frequency, TF over GST control); with CRX it was 1.06 fold enrichment (6-mer frequency, TF over GST control); with ETV1, 1.27 fold enrichment (6-mer frequency, TF over GST control); with ERF it was 1.27 fold enrichment (6-mer frequency, TF over GST control); with ETV3L it was 1.31 fold enrichment (6-mer frequency, TF over GST control). Moreover, the binding signal was 1.18 fold enrichment (6-mer frequency, TF over GST control) with ETS2; 1.22 fold enrichment (6-mer frequency, TF over GST control) with SPDEF; 1.21 fold enrichment (6-mer frequency, TF over GST control) with ETV7; 1.26 fold enrichment (6-mer frequency, TF over GST control) in the assay with ELF5; 1.25 fold enrichment (6-mer frequency, TF over GST control) in the assay with ETV3; 1.21 fold enrichment (6-mer frequency, TF over GST control) with ETV6.
